Laboratory results from PubChem BioAssay (NCATS).
Active and inactive are the calls of the source. No rule for the calls is given here.

Each molecule was assayed on HIV-1 nucleocapsid protein NCp7 (binding to TG oligonucleotide) (assay: HIV Nucleocapsid (AID 346;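 also: potency is for inhibitors that block NC binding and lower polarization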)). Conditions: HIV-1 NC / fluorescein-TGTGTGTG probe, fluorescence polarization.
Procedure, shortened: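 NCp7 100 nM + fluorescein TG4xF 10 nM; Hepes pH 7.5/250mM NaCl/1uM ZnCl2/0.004% PEG 20000; 1 hr RT; FP, 45 s exposure; oligo-only wells as negative control.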
Potency is read from the fitted curve at half-maximal effect.

Compound	Potency
COc1ccc(Oc2ncc3nc(-c4ccc(F)cc4)c(=O)n(C)c3n2)cc1	> 20 µM (inactive)
CN(C)c1ncc2nc(-c3ccccc3)c(=O)n(Cc3cccs3)c2n1	> 20 µM (inactive)
O=c1c(-c2ccc(F)c(F)c2)nc2cncnc2n1-c1ccccc1	> 20 µM (inactive)
CCNc1ncc2nc(CCc3ccccc3)c(=O)n(-c3ccccc3)c2n1	> 4 µM (inactive)
COc1ccc(Oc2ncc3nc(C)c(=O)n(Cc4ccc(F)cc4)c3n2)cc1	> 20 µM (inactive)
Clc1ccccc1-c1cncnc1NCc1cccs1	> 20 µM (inactive)
Cc1nc2cnc(Oc3ccccc3)nc2n(C2CC2)c1=O	> 20 µM (inactive)
COc1ccccc1-c1nc(NCc2cccs2)c2ccccc2n1	> 20 µM (inactive)
CCNc1ncc2nc(-c3ccc(OC)cc3)c(=O)n(CCc3ccccc3)c2n1	> 4 µM (inactive)
COCCn1c(=O)c(-c2ccc(Cl)cc2)nc2cnc(Oc3ccccc3)nc21	> 20 µM (inactive)
O=C(c1csnn1)N1CCC2(CC1)CN(c1ncccn1)C2	> 20 µM (inactive)
Cc1noc(C)c1-c1cc(NC2CCNCC2)ncn1	> 20 µM (inactive)
COc1ccccc1CCn1c(=O)c(-c2ccccc2)nc2cncnc21	> 20 µM (inactive)
COCC(=O)N1CCC[C@@]2(CCN(Cc3ccccc3OC)C2)C1	> 20 µM (inactive)
O=c1cnc2cnc(Nc3ccccc3)nc2n1C[C@H]1CCCO1	> 20 µM (inactive)
CN1CCN(c2ccnc(-c3ccccc3C(F)(F)F)n2)CC1	> 20 µM (inactive)
N#Cc1ccc(CN2CC[C@@]3(CCCN(S(=O)(=O)c4ccccc4)C3)C2)cc1	> 20 µM (inactive)
COc1ncc2nc(C)c(=O)n(CCc3ccccc3)c2n1	> 20 µM (inactive)
O=C(c1ccncc1)N1CCC[C@@]2(CCN(c3ccccc3)C2)C1	> 20 µM (inactive)
COc1ccc(-n2c(=O)c(-c3ccccc3)nc3cnc(N4CCN(C)CC4)nc32)cc1	> 20 µM (inactive)

Compound	Potency
COc1ccc(CNc2cc(-c3cccc(C#N)c3)ncn2)c(OC)c1	> 20 µM (inactive)
COc1ccc(C(=O)N2CCC3(CCN(Cc4ccc(C#N)cc4)CC3)CC2)cc1	> 20 µM (inactive)
CN(C)Cc1ccccc1-c1ccc2ncnc(N(C)Cc3ccco3)c2c1	> 20 µM (inactive)
COc1cccc(-c2ccc3ncnc(NCc4cccs4)c3c2)c1	> 20 µM (inactive)
O=c1c(-c2ccc(Cl)cc2)nc2cnc(N3CCNCC3)nc2n1-c1ccccc1	> 20 µM (inactive)
Cn1c(=O)cnc2cnc(OCc3ccccc3)nc21	> 20 µM (inactive)
O=C(Oc1ccccc1)N1CCC2(CC1)CCN(c1cccc(-c3ccccc3)c1)CC2	> 20 µM (inactive)
COC(=O)N1CCC2(CCCN(C(=O)Nc3cccc(F)c3)C2)CC1	> 20 µM (inactive)
N#CCCn1c(=O)c(-c2ccccc2)nc2cnc(N3CCNCC3)nc21	> 20 µM (inactive)
COc1ccc(-n2c(=O)c(-c3cc(F)cc(F)c3)nc3cncnc32)cc1	> 20 µM (inactive)
CN1CCN(c2ncncc2-c2ccc(N(C)C)cc2)CC1	> 20 µM (inactive)
COc1ccc(-c2nc3cnc(N4CCNCC4)nc3n(-c3ccccc3)c2=O)cc1	> 20 µM (inactive)
COc1ccc(C(=O)N2CCC3(CCCN(c4ncccn4)C3)CC2)cc1	> 20 µM (inactive)
FC(F)(F)c1ccccc1-c1cncnc1NCc1ccccc1	> 20 µM (inactive)
CC(C)NC(=O)N1CCC2(CC1)CCN(C(=O)c1csnn1)CC2	> 20 µM (inactive)
COCCNc1cc(-c2c(C)noc2C)ncn1	> 20 µM (inactive)
COc1ccc(Oc2ncc3nc(-c4ccc(F)cc4)c(=O)n(C[C@H]4CCCO4)c3n2)cc1	> 20 µM (inactive)
COCCNc1ncnc2ccc(-c3ccccc3CN(C)C)cc12	> 20 µM (inactive)
COc1ccccc1CN1CCCC2(CCN(C(=O)c3cc(C(F)(F)F)cc(C(F)(F)F)c3)CC2)C1	> 20 µM (inactive)
CN(C)Cc1ccccc1-c1nc(NC2CC2)c2ccccc2n1	> 20 µM (inactive)
